Data reported in ChEMBL document CHEMBL3988442, “University of Dundee, Small-Polar-MMV Screening Library” (2021).
For some assays here: Potency and affinity values are given separately.

How the values were obtained:
Set-up in all cases: scale not given: direction of the effect not stated beside the values
[1] = target: Protein translocase subunit SecA (Escherichia coli (strain K12)) (UniProt P10408); test: Assay to Identify E. coli SecA ATPase Inhibitors; assay type: functional; settings: 30 µM
Sequence of Protein translocase subunit SecA (Escherichia coli (strain K12)) (P10408 whole entry): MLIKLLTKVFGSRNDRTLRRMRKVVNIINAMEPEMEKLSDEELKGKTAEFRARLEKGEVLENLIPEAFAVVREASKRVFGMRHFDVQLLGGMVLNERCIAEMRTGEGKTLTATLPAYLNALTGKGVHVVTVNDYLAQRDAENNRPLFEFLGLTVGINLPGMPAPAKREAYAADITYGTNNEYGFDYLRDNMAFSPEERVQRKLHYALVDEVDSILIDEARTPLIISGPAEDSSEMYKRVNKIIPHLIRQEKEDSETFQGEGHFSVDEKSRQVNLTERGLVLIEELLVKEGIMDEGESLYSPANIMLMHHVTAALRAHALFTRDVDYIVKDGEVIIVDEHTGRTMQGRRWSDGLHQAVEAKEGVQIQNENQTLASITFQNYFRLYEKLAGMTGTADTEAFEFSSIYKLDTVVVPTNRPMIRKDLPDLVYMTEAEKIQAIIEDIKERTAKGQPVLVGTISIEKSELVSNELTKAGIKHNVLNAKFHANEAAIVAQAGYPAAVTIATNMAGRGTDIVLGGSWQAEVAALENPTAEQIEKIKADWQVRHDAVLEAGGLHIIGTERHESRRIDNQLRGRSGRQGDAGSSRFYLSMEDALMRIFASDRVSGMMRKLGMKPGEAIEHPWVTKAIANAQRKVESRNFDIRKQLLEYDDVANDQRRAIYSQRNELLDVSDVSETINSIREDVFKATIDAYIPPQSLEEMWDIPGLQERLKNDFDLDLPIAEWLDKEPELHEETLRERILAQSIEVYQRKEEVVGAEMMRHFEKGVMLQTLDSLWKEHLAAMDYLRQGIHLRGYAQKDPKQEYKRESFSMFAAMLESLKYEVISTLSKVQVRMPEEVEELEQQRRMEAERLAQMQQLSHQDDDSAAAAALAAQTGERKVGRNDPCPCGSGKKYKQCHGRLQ

[2] = target: T1, Ubiquitin-activating enzyme e1, putative (Leishmania donovani (strain BPK282A1)) (UniProt E9BSI1); test: Leishmania donovani Ubiquitin Activating Enzyme (LdE1); assay type: functional; settings: 30 µM
T1 sequence (whole entry): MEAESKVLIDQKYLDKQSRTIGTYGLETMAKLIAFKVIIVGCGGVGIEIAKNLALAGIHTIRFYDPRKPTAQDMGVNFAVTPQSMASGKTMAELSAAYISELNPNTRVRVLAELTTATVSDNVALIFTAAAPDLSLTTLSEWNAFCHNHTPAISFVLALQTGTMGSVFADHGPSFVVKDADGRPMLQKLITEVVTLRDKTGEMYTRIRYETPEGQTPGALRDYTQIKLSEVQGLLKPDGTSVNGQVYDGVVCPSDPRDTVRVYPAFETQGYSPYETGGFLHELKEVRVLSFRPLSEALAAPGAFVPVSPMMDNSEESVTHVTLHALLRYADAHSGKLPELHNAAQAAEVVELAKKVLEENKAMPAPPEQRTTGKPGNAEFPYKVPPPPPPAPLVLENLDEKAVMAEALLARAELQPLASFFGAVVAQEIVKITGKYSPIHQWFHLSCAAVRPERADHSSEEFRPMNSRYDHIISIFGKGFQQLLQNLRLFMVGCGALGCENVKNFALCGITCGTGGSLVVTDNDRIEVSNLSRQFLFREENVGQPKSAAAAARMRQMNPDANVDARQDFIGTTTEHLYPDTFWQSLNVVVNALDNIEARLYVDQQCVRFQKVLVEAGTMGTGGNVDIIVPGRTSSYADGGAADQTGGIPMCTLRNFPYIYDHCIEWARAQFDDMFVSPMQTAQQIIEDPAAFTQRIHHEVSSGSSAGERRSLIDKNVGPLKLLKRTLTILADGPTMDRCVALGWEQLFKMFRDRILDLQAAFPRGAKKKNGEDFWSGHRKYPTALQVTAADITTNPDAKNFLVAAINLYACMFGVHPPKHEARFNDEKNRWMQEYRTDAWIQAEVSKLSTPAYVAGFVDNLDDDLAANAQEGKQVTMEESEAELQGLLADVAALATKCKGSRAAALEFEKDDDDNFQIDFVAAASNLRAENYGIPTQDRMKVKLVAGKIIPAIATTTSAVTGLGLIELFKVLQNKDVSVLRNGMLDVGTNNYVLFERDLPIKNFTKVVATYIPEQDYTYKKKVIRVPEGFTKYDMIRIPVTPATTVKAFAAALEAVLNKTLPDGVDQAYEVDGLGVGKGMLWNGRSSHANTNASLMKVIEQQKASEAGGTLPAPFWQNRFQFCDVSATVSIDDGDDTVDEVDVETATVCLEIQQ

[3] = target: Sialic acid-binding Ig-like lectin 9 (Homo sapiens) (UniProt Q9Y336); test: Hs-Siglec9 ALPHAscreen SOP 20170721; settings: 10 µM
Sequence of Sialic acid-binding Ig-like lectin 9 (Homo sapiens) (Q9Y336 whole entry): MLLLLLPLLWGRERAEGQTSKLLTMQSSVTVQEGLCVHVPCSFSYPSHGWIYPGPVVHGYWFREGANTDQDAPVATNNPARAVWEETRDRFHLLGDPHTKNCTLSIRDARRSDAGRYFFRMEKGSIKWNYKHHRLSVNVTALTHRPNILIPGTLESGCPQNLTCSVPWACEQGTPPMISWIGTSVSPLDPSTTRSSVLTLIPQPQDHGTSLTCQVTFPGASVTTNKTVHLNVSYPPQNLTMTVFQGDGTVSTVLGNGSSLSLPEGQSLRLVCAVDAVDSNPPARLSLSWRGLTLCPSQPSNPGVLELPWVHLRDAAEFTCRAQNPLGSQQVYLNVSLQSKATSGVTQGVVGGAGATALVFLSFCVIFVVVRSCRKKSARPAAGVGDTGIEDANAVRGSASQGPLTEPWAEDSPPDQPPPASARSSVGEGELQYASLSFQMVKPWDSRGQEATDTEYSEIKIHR

Trypanosoma cruzi = test: Trypanosoma cruzi phosphomannomutase and mannose-1-phosphate guanylyltransferase assay; assay type: functional; settings: 10 µM
[4] = target: T2, Arginase-2, mitochondrial (Homo sapiens) (UniProt P78540); test: in vitro enzyme assay to detect the production of urea directly proportional to the activity of Arginase II; assay type: functional; settings: 33.3 µM; note: in the data most compounds retested in dose-response had high values
T2 sequence (whole entry): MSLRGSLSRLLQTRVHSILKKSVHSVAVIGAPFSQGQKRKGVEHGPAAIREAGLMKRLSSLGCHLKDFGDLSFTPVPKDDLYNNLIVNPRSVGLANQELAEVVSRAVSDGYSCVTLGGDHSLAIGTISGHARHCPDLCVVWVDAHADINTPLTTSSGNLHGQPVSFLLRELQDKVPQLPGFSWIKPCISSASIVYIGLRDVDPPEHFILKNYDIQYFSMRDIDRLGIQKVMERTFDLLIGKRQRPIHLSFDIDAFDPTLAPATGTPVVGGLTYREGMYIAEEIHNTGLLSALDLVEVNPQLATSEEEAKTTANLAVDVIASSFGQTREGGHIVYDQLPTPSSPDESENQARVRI

[5] = target: T3, Proteasome subunit beta (Trypanosoma cruzi) (UniProt O96673); test: Trypanosoma cruzi proteasome chymotrypsin-like activity (TcProtChymo) assay.; note: in the data most compounds retested in dose-response had high values; assay type: functional; settings: 9.37 µM
T3 sequence (whole entry): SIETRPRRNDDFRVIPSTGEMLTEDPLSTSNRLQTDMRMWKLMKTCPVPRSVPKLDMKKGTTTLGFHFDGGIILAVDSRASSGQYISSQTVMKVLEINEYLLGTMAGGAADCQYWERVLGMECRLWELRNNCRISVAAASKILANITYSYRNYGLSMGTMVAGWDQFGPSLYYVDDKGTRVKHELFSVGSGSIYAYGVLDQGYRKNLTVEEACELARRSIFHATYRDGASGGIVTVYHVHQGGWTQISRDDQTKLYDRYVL

Homo sapiens = species on record: Homo sapiens; test: To identify inhibition of the IFN signalling (Jak-Stat) pathway via expression of an eGFP reporter gene under the control of an IFN-stimulated response element (ISRE) containing MxA promoter.; assay type: functional; settings: 30 µM
[6] = target: T4, Tyrosyl-tRNA synthetase, putative (Trypanosoma cruzi (strain CL Brener)) (UniProt Q4DSP6); test: Trypanosoma cruzi tyrosyl tRNA synthetase (TcYRS) _High Tyrosine SOP; assay type: functional; settings: 30 µM; note: in the data most compounds retested in dose-response had high values
T4 sequence (whole entry): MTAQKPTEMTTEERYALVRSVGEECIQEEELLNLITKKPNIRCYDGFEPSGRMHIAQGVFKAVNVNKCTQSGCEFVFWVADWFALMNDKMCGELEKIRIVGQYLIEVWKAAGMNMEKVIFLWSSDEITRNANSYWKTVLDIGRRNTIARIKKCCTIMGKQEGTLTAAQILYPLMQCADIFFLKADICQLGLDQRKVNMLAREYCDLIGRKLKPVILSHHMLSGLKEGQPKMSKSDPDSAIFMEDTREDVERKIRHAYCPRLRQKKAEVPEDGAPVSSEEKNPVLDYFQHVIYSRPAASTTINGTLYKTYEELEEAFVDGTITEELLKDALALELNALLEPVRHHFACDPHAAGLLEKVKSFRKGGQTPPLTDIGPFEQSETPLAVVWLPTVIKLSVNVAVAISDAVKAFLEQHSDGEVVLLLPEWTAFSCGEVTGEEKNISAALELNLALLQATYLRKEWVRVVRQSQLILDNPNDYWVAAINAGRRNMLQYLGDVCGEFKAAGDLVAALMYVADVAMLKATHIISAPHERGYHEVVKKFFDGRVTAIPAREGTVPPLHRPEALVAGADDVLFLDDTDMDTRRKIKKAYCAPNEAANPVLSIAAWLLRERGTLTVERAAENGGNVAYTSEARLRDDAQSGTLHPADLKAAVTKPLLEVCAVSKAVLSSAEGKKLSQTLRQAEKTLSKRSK

[7] = target: T4, Tyrosyl-tRNA synthetase, putative (Trypanosoma cruzi (strain CL Brener)); test: Trypanosoma cruzi tyrosyl tRNA synthetase (TcYRS) SOP; assay type: functional; settings: 30 µM
[8] = target: Chromo domain-containing protein 1 (Saccharomyces cerevisiae (strain ATCC 204508 / S288c) (Baker's yeast)) (UniProt P32657); test: ScCHD-1 Enzyme Inhibition Assay; assay type: functional; settings: 30 µM; note: in the data most compounds retested in dose-response had high values
Sequence of Chromo domain-containing protein 1 (Saccharomyces cerevisiae (strain ATCC 204508 / S288c) (Baker's yeast)) (P32657 whole entry, the tested form may be a part): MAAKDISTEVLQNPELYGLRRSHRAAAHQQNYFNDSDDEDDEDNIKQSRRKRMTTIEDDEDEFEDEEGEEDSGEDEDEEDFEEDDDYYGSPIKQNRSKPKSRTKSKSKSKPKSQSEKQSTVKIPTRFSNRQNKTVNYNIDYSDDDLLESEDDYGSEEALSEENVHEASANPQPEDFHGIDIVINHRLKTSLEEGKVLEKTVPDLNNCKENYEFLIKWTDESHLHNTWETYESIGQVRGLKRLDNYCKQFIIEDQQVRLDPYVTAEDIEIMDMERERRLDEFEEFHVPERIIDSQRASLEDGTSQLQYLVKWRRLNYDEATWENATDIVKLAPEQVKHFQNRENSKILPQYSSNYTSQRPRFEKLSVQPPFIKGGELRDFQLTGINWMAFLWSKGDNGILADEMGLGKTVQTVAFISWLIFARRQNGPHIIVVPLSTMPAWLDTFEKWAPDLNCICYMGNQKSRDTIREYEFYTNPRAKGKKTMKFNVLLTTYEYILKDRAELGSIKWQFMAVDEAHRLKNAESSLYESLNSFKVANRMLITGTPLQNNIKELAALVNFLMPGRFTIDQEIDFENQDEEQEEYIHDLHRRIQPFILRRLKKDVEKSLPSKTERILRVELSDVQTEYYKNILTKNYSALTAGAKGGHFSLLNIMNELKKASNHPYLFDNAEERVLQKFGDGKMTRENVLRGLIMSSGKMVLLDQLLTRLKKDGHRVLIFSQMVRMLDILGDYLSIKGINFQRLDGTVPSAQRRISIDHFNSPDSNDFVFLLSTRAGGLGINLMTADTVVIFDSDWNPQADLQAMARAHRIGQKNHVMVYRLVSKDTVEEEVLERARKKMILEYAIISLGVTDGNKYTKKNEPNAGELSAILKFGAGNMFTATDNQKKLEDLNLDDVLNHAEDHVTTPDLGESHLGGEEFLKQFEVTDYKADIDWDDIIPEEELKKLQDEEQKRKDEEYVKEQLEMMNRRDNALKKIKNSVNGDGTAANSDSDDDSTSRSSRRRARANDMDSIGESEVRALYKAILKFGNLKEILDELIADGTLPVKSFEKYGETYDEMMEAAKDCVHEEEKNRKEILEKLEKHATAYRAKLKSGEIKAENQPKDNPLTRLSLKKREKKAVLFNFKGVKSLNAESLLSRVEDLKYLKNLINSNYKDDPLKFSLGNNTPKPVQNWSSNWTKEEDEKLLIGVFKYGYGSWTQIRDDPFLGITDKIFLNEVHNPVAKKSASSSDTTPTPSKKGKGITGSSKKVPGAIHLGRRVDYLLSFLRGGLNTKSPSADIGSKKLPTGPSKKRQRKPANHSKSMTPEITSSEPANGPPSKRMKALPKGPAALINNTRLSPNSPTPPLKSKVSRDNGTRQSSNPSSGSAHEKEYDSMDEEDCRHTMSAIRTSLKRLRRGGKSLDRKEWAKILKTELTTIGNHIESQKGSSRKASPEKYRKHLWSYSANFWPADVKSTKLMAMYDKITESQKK

SMILES	Percent Effect [1] [%]	Percent Effect [2] [%]	Percent Effect [3] [%]	Percent Effect (Trypanosoma cruzi) [%]	Percent Effect [4] [%]	Percent Effect [5] [%]	Percent Effect (Homo sapiens) [%]	Percent Effect [6] [%]	Percent Effect [7] [%]	Percent Effect [8] [%]
COCC(=O)N1CCC(c2cc(C(F)(F)F)n3ccnc3n2)CC1	-4.74	17.3	7.36	3.75	0.885	9.85	5.45	3.17	15	-24.5
Cc1ccc2c(n1)N(Cc1cccnc1)CCN(C(=O)C1CCC1)C2	-1.28	6.49	-4.98	-4.77	7.29	11.4	16.9	4.74	7.69	-6.47
CC(C)n1ccnc1C1CCN(C(=O)C2COc3ccccc3O2)CC1 (stereo not given)	-9.12	5.41	10.4	7.08	12.9	13.2	-5.55	7.98	14.6	-3.02
COCC(=O)N1CCC2(CC1)CC(CC(=O)NC1CC1)c1ccccc12 (stereo not given)	-8.48	-1.3	3.8	-1.66	-6.88	-0.0883	-8.57	-0.526	5.13	-0.682
C1CC(CN2CCOCC3(CCN(C4CCOCC4)C3)C2)CCO1 (stereo not given)	-5.96	9.09	-7.57	6.13	-6.88	13.7	3.41	6.84	10.3	0.2
CS(=O)(=O)NCc1ncn2c1CN(C(=O)CC1CCCC1)CCC2	-1.59	-1.3	-3.12	-4.77	-0.81	2.91	12.6	1.58	-2.56	-0.829
CCOc1ccc(CN2CCN(C(=O)c3ccc(C)n3C)CC2)cc1	-2.75	5.33	3.18	1.41	-4.43	12.1	8.63	6.84	15.4	-10.5
O=C(O)c1cc(-c2cccnc2)cc(S(=O)(=O)N2CCCCCC2)c1	-7.1	5.41	3.44	-3.4	0.35	12.7	8.29	5.85	-2.44	-1.87
Cc1cncc(C2CCCN(C(=O)c3ccc(C)[nH]c3=O)C2)n1 (stereo not given)	-4.08	20	0.301	1.58	-1.33	18.4	-10.4	5.29	17.5	-23.9
CN(Cc1ccccc1)CC(O)Cn1cnc2ccsc2c1=O (stereo not given)	-3.3	5.13	-3.73	8.36	-0.41	1.62	17.5	0.478	1.21	3.76
COCCNC(=O)Nc1ccc(F)c(C(N)=O)c1	2.83	15.6	-5.71	-5.04	0.615	8.42	8.95	9.8	16.5	-12.2
CCC(NC(N)=O)c1ccccc1OCC(=O)N1CCCC1 (stereo not given)	-1.4	10.3	-13.8	-4.41	-4.92	9.81	16.9	5.26	18.1	-6
CN(Cc1ccsc1)C(=O)CN1CCOC(Cn2cccn2)C1 (stereo not given)	-9.25	7.79	-1.67	-1.49	-0.615	-3.51	19.9	0	-16.5	-7.08
COc1ccccc1-c1noc(CN2CCCC2Cn2cccn2)n1 (stereo not given)	-4.25	-13.3	1.74	3.01	-0.444	14.3	1.34	1.58	0	-7.06
Cc1cccnc1C(=O)N1CCCCC1c1[nH]ncc1S(C)(=O)=O (stereo not given)	-3.04	6.67	0.367	-1.97	6.64	4.76	0.716	7.41	7.5	-19.6
COCCc1noc(CN2CCCCC2Cn2cc(C)cn2)n1 (stereo not given)	-0.511	-2.56	-0.235	3.85	-1.23	3.84	12.7	-3.35	6.02	-1.31
CCOC(=O)N1CCN(C(=O)c2sc(-c3ccccc3F)nc2C)CC1	-2.12	5.41	6.21	0.097	30.4	13.5	-3.93	4.79	14.6	-4.07
CC(=O)N(Cc1noc(C)n1)C1CCN(CCOc2ccccc2)C1 (stereo not given)	-2.68	13	0.712	-1.68	-0.615	17.9	-1.33	7.84	21.2	-7.28
CCn1ccnc1CN1CCCN(C(=O)c2cccc(C#N)c2)CC1	0.122	2.56	-6.11	7.79	7.38	0.939	9.49	1.44	1.21	1.21
Cc1cc(C)n(C2CCCN(C(=O)COCC(F)(F)F)C2)n1 (stereo not given)	-4.46	2.56	11.4	0.657	6.15	-7.59	-11.3	1.44	-1.21	-0.331
CCOC(=O)N1CCN(C(=O)c2ccc3ccn(C)c3c2)CC1	-3.31	0	29	7.47	-8.74	11.6	9.78	4.79	7.32	5.11
Cc1cc(-c2cnn(CCNC(=O)C3CC3)c2C2CC2)on1	-4.16	4	-5.41	-1.77	-1.77	5.91	17.8	-3.17	0	-25.2
Cc1cc(OCC(=O)NS(=O)(=O)c2c(C)noc2C)ccc1Cl	-0.396	-5.13	2.29	4.79	0	1.28	18.7	-5.26	-1.21	0.575
